Where “and” joins values, the source holds several entries; their conditions need not be identical. Equal values may be shown once. Records with an inconclusive call do not appear. A call without a number means that no potency is given here. The source holds several records for some structures; these can differ, active in one and inactive in another. Calls of active or inactive are those of the source. The call rests on the fitted dose curve.
Potency means the concentration at half of the fitted maximal effect.

The nature of this assay: qHTS assay for small molecule agonists of the p53 signaling pathway (AID 651631). Further: nearly all actives have a fitted effect of over 15% in size. Particulars: HCT-116 p53RE-bla reporter, beta-lactamase FRET ratio, 16 h; series mostly up to 73.3 µM. The text has this:
U.S. Tox21 Program National Center for Advancing Translational Sciences [NCATS] NIH Chemical Genomics Center [NCGC] U.S. Environmental Protection Agency [EPA] National Institutes of Environmental Health Sciences [NIEHS] National Toxicology Program [NTP] U.S. Food and Drug Administration [FDA] Tox21 Assay Overview: p53, a tumor suppressor protein, is activated following cellular insult, including DNA damage and other cellular stresses. The activation of p53 regulates cell fate by inducing DNA repair, cell cycle arrest, apoptosis, or cellular senescence. The activation of p53, therefore, is a good indicator of DNA damage and other cellular stresses. The CellSensor p53RE-bla HCT-116 cell line (Invitrogen) contains a stably integrated beta-lactamase reporter gene under control of the p53 response elements. The activation of the reporter gene under culture conditions can be detected by fluorescence intensity. This cell line was used to screen the Tox21 compound library in a 1536-well plate format and to identify agonists that activate the p53 signaling pathway.
Tox21 Assay Protocol Summary: The p53RE-bla cells were dispensed at 4,000 cells/5 ul/well in 1536-well black wall/clear bottom plates using a Multidrop dispenser. After the assay plates were incubated at a 37 C/5% CO2 incubator for 5 hours, 23 nL of compounds dissolved in DMSO, positive controls or DMSO only was transferred to the assay plate by a pin tool. The plates were incubated at 37 C for 16 hours. After 1 uL of LiveBLAzerTM B/G FRET substrate was added using a Flying Reagent Dispenser, the plates were incubated at room temperature for 2 hours, and fluorescence intensity was measured by an Envision plate reader.
A general note: Quantitative high-throughput screening tests each substance at several concentrations.
As for `CC(C)[C@@H]1CC[C@@H](C)CC1=O`, the Potency result was “inactive”.
`CC/C(=C(/CC)c1ccc(O)cc1)c1ccc(O)cc1`: the Potency is 9.44 µM (active) and 13.6 µM (active) and 15.4 µM (active).
Then `O=[Se](O)O`, with 24.4 µM (active) and inactive.
In the case of `c1ccc2c(c1)ccc1cc3c(ccc4ccccc43)cc12` it was 12.1 µM (active); in that of `Cc1ccc(C)c(O)c1`, “inactive”; in that of `C1CN(SSN2CCOCC2)CCO1`, “inactive”.
Then `Cc1ccc(C(C)(C)C)cc1`, with “inactive”; and `NCCS(=O)(=O)O`, with “inactive”; and `CCCCCC=O`, with “inactive”.
Regarding `CC(=O)Oc1ccc(C(c2ccc(OC(C)=O)cc2)c2ccccn2)cc1`, the Potency is 944 nM (active) and 271 nM (active).
On to `CC1=CC(C)(C)Nc2ccccc21`, for which the Potency result is “inactive”.
`[O-]/[N+](=N\O)c1ccccc1`: the Potency entry was “inactive”.
`Nc1cc(Cl)c(N)c(Cl)c1`: the Potency result is “inactive”.
Then `NCCOCCO`, with “inactive”; and `ClC/C=C/CCl`, with “inactive”; and `[Na+]`, with “inactive”.
In the case of `Cc1ccc(S(=O)(=O)NCl)cc1`, the Potency entry is “inactive”.
Then `CN(C)CCCN1c2ccccc2Sc2ccc(Cl)cc21`, with 10.9 µM (active).
Take `CCO[Si](CCCNC(N)=O)(OCC)OCC`: the Potency entry is “inactive”.
On to `CCCCCCCC/C=C\CCCCCCCC(=O)O`, for which the Potency entry was “inactive”.
Take `CCCCCC1C(=O)CCC1CC(=O)OC` (stereo not given): the Potency result is “inactive”.
For the compound `O=C(O)CCCCCCCCCCCC(=O)O`, the Potency entry is “inactive”.
`CC(=O)OC(C)C`: the Potency entry is “inactive”.
On to `COc1cc([C@H]2Oc3cc([C@H]4Oc5cc(O)cc(O)c5C(=O)[C@@H]4O)ccc3O[C@@H]2CO)ccc1O`, for which the Potency result is “inactive”.
For `C=C[C@@]1(C)CC(=O)[C@]2(O)[C@@]3(C)[C@@H](O)CCC(C)(C)[C@@H]3[C@H](O)[C@H](OC(C)=O)[C@@]2(C)O1`, the Potency result is “inactive”.
In the case of `O=C(O)c1ccc(O)cc1`, the Potency result is “inactive”.
In the case of `CC(=O)[C@@]1(O)CC[C@H]2[C@@H]3C[C@H](C)C4=CC(=O)C=C[C@]4(C)[C@@]3(F)[C@@H](O)C[C@@]21C` it was “inactive”; in that of `COC(=O)C(C)Oc1ccc(Oc2ncc(C(F)(F)F)cc2Cl)cc1` (stereo not given), “inactive”.
Take `IC(I)I`: the Potency entry was “inactive”.
In the case of `C[C@]12C=CC(=O)C=C1CC[C@H]1[C@@H]3C[C@@H](O)[C@](O)(C(=O)CO)[C@@]3(C)C[C@H](O)[C@@]12F` it was “inactive”; in that of `CC(C)(C)c1cccc(C(C)(C)C)c1O`, “inactive”.
In the case of `Clc1ccc(Sc2cc(Cl)c(Cl)cc2Cl)cc1` it was “inactive”.
Then `C1COCCN1`, with “inactive”; and `C[C@]12CC[C@@H]3c4ccc(O)cc4CC[C@H]3[C@@H]1CC[C@H]2O`, with 15.6 µM (active) and 27.3 µM (active).
Regarding `C=C[Si](OCCOC)(OCCOC)OCCOC`, the Potency entry is “inactive”.
In the case of `Cc1ccc(S(=O)(=O)O)cc1C` it was “inactive”.
As for `Nc1cc([N+](=O)[O-])ccc1C(=O)O`, the Potency result is “inactive”.
In the case of `c1ccc2cc3ccccc3cc2c1` it was “inactive”.
In the case of `O=C(O)c1cc(=O)[nH]c(=O)[nH]1` it was “inactive”.
Then `CCc1cccc2c3c([nH]c12)C(CC)(CC(=O)O)OCC3` (stereo not given), with “inactive”.

(Values after PubChem BioAssay (Tox21).)
